Eight compounds from ChEMBL document CHEMBL1961873, “Compounds: GSK PKIS; Assays: Nanosyn kinase panel” (2012) can be followed below.

The target in assay [1] is T1, Serine/threonine-protein kinase Nek9 (Homo sapiens) (UniProt Q8TD19).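 Note: each value is a mean percent inhibition of NEK9.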
T1 sequence (whole entry): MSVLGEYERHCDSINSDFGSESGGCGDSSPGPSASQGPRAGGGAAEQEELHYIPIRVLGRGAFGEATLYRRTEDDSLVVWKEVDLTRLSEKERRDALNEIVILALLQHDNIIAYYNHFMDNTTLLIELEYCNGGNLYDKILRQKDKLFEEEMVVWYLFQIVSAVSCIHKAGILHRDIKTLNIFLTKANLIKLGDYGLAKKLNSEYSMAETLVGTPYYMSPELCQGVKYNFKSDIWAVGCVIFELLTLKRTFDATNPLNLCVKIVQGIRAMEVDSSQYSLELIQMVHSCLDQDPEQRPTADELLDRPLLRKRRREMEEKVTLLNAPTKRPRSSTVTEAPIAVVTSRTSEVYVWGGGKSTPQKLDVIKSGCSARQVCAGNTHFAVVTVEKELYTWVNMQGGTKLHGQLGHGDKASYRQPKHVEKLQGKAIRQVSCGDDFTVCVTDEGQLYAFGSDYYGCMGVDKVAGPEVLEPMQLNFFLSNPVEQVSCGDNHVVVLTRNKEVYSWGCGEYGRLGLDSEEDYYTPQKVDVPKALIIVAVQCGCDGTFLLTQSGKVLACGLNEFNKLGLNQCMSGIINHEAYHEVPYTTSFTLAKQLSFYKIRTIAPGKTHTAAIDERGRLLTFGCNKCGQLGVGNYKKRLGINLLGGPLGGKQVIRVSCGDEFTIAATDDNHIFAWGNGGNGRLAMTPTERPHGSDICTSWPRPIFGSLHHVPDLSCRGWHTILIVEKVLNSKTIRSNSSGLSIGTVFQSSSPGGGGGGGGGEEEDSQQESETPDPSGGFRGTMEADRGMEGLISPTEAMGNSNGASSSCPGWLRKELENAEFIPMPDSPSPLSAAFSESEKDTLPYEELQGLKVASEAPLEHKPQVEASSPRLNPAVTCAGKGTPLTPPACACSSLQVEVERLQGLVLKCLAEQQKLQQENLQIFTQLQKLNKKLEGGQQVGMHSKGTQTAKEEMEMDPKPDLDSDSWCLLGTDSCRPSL
Conditions: at 1 µM.

The target of assay [2] is Serine/threonine-protein kinase PLK1 (Homo sapiens) (UniProt P53350). Conditions: at 0.1 µM.
Chain of Serine/threonine-protein kinase PLK1 (Homo sapiens) (P53350 whole entry): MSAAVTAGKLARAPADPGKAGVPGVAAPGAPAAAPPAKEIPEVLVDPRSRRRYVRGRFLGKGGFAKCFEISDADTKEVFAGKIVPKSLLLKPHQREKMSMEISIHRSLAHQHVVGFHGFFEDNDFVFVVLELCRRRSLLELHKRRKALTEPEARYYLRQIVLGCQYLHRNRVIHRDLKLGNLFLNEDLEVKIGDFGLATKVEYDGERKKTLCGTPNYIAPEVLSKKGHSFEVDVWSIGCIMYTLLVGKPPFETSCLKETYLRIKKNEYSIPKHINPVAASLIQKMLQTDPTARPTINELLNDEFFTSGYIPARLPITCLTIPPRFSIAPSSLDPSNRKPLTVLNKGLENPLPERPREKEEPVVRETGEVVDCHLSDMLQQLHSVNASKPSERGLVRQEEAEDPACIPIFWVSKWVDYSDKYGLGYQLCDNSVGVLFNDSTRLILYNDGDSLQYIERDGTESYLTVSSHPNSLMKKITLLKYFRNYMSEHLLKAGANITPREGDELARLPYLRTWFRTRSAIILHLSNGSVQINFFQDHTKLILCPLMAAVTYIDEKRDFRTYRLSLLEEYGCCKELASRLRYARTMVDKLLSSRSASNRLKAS
For assay [3] the target is unchanged. The conditions noted are these: at 1 µM.
Assay [4] deals with T2, Dual specificity protein kinase TTK (Homo sapiens) (UniProt P33981).
T2 sequence (whole entry): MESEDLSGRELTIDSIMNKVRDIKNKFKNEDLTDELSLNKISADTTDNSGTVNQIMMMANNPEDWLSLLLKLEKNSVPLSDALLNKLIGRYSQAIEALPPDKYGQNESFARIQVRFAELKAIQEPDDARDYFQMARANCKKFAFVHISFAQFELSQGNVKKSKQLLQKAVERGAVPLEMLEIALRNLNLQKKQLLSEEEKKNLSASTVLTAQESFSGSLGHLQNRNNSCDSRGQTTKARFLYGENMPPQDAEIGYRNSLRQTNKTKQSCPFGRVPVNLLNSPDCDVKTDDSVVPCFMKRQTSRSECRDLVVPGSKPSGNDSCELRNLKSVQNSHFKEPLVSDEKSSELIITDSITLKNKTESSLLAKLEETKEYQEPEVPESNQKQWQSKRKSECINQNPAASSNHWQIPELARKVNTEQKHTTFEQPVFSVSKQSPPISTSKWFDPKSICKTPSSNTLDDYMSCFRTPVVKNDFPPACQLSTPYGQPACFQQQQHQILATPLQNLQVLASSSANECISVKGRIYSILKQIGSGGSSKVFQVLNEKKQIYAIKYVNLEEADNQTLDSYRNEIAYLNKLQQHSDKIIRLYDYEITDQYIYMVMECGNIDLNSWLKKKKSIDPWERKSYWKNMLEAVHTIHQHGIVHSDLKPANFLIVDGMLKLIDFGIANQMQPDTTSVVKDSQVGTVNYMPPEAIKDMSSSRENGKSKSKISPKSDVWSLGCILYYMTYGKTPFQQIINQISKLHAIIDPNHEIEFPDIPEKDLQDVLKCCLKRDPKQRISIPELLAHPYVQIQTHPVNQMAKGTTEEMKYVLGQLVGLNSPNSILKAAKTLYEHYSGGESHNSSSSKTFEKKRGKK
The conditions noted are these: at 0.1 µM.

The test system of assay [5] is T3, Receptor-type tyrosine-protein kinase FLT3 (Homo sapiens), P36888 [D835Y].
T3 sequence (whole entry): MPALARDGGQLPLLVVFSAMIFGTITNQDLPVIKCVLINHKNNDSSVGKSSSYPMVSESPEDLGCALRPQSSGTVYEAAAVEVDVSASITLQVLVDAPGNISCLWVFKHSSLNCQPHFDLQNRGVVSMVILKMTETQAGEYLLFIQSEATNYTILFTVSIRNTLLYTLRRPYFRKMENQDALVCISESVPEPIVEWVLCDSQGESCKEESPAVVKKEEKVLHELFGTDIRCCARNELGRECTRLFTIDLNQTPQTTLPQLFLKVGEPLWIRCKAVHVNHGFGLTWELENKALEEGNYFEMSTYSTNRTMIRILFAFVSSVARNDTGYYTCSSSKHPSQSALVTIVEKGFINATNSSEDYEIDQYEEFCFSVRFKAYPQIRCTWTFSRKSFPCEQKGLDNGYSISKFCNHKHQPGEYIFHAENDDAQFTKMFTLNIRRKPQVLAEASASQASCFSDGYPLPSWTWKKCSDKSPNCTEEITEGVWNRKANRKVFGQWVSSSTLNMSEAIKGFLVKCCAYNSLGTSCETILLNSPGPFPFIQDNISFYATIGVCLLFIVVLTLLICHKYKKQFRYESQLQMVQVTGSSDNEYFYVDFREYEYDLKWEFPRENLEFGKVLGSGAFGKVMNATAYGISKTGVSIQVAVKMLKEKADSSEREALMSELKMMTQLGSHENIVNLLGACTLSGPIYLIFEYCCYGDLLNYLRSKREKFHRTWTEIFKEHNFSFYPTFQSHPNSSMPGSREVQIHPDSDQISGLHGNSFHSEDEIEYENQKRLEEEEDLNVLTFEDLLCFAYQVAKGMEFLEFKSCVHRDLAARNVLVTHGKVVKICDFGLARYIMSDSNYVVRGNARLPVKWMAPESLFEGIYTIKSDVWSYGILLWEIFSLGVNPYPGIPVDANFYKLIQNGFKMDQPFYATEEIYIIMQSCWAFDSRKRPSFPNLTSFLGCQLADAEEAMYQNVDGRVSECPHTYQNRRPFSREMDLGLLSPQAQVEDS
The conditions noted are these: at 1 µM.

Assay [6] concerns the target Vascular endothelial growth factor receptor 3 (Homo sapiens) (UniProt P35916). Conditions: at 0.1 µM.
Assay [7] shares this target. The conditions noted are these: at 1 µM.
Assay [8] has as its target Macrophage colony-stimulating factor 1 receptor (Homo sapiens) (UniProt P07333). The conditions noted are these: at 0.1 µM.
For assay [9] the target is unchanged. Conditions: at 1 µM.
Assay [10] has as its target Tyrosine-protein kinase Fyn (Homo sapiens) (UniProt P06241). The conditions noted are these: at 0.1 µM.

Chain of Tyrosine-protein kinase Fyn (Homo sapiens) (P06241 2-537 limits assumed): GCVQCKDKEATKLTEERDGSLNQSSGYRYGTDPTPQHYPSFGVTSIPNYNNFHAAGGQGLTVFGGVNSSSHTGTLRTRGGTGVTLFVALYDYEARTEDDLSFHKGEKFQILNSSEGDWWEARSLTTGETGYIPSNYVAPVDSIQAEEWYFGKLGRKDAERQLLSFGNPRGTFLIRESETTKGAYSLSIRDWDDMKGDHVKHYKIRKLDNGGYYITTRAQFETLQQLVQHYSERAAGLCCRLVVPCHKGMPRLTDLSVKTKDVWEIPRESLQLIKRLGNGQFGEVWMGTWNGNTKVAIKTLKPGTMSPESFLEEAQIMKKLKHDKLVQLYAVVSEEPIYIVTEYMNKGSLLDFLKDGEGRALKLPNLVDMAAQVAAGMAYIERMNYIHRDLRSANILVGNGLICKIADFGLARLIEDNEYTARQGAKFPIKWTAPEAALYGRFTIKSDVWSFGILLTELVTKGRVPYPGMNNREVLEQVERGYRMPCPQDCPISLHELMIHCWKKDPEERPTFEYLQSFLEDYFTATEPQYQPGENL
Chain of Vascular endothelial growth factor receptor 3 (Homo sapiens) (P35916 whole entry): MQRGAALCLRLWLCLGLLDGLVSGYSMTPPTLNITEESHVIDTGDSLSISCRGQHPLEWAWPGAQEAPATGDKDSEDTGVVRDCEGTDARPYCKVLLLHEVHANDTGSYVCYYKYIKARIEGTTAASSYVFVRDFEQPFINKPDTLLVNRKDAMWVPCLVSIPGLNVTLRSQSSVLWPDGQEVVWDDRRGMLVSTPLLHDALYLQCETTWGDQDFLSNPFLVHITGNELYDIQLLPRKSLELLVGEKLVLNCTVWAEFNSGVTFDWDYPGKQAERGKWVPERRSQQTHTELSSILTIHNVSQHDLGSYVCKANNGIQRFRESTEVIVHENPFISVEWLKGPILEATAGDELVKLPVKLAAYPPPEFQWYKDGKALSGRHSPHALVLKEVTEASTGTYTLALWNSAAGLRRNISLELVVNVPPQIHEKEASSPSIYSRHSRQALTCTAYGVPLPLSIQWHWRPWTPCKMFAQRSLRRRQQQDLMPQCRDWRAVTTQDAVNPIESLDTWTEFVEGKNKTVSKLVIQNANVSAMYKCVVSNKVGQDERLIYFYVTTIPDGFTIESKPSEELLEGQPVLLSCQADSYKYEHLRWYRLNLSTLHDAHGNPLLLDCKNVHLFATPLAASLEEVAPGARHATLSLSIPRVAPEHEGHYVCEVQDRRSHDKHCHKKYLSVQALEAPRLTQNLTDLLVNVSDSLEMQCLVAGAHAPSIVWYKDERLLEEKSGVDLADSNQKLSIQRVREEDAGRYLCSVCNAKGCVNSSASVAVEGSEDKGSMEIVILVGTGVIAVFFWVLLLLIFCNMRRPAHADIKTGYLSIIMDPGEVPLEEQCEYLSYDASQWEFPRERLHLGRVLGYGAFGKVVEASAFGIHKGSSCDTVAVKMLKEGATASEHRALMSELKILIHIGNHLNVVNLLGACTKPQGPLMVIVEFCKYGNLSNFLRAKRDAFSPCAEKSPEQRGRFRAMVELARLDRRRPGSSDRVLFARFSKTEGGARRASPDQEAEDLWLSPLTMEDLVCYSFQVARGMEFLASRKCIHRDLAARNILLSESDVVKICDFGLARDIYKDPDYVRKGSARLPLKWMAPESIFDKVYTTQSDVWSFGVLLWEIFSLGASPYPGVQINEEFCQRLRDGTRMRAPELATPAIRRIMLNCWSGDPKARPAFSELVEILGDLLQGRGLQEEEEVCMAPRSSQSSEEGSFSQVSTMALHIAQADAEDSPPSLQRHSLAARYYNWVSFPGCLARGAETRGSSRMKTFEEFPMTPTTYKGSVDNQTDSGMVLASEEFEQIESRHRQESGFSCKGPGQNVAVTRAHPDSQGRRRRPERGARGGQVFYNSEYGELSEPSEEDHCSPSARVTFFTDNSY
Chain of Macrophage colony-stimulating factor 1 receptor (Homo sapiens) (P07333 whole entry): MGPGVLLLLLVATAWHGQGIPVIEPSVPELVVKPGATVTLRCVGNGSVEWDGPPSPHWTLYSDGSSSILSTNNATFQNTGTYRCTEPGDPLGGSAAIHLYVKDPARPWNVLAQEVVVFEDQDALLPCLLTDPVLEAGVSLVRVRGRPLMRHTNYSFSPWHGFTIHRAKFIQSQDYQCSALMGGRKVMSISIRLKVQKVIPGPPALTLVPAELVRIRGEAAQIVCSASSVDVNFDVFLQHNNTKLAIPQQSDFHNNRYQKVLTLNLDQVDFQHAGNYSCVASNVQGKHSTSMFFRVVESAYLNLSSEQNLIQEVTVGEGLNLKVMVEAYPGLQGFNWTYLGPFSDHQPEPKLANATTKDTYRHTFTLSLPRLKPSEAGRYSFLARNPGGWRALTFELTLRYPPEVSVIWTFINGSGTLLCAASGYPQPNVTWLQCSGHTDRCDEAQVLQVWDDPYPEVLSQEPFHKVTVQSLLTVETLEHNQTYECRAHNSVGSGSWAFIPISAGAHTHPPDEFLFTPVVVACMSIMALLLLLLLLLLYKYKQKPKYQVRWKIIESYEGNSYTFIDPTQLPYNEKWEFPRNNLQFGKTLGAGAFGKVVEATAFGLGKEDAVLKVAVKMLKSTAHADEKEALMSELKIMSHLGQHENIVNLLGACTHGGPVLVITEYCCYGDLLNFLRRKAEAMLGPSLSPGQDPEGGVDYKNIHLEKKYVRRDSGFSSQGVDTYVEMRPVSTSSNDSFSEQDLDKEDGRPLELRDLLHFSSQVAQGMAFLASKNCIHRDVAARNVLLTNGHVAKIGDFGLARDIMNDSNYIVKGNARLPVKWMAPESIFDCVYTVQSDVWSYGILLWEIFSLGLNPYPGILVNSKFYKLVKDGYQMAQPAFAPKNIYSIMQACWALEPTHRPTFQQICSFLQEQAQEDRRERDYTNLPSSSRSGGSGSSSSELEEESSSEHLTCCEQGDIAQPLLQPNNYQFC

In general, inhibition refers to the relative decrease from the control value, in per cent. With `CC1=C(C(=O)Nc2cc(Cl)c3[nH]ncc3c2)C(c2ccc(C(F)(F)F)cc2)CC(=O)N1` (stereo not given), the inhibition in assay [1] is 8.4%; in assay [2] it was 4.17%; in [3], 4.12%; in assay [4], 5.88%; in assay [5] it was 1.66%; in assay [6] it was -0.3%. Also, the inhibition in assay [7] was -1.34%; in [8], 5.21%; in assay [9], 1.8%; in [10] it was 0.13%.
As to `Cc1cccc2c1NC(=O)/C2=N\Nc1ccc(S(N)(=O)=O)cc1`, the inhibition in assay [1] was 3.99%; in assay [2] it was 0.77%; in assay [3], 2.15%; in assay [4], 1.78%; in [5], 10.5%; in [6], 3.59%. In addition, the inhibition in [7] is -0.85%; in assay [8] it was 2.22%; in [9] it was 7.87%; in [10], 2.11%.
For `CNC(=O)c1cccc(C#Cc2cncnc2Nc2ccc(OCc3cccc(F)c3)c(Cl)c2)c1`, the inhibition in assay [1] is 4.28%; in assay [2], -0.42%; in assay [3], 0.52%; in assay [4], 3.66%; in [5], 0.94%; in [6], -2.07%. Moreover, the inhibition in [7] worked out at 3.4%; in [8] it was 1.48%; in assay [9], 7.16%; in assay [10], 1.46%.
Consider `COc1ccc(CNC(=O)c2ccc(-c3cc(-c4nnc(C)o4)ccc3C)cc2)cc1`, for which the inhibition in [1] is 6.3%; in assay [2] it was 2.95%; in [3], 1.61%; in assay [4], 1.98%; in assay [5] it was -2.55%; in [6], -1.03%. The inhibition is -1.53% in assay [7], 1.47% in assay [8], 0.46% in assay [9] and 0.71% in assay [10].
Consider `CC(C)(CO)CNC(=O)c1ccc2c(c1)/C(=N/Nc1ccc(S(N)(=O)=O)cc1)C(=O)N2`, for which the inhibition in [1] amounted to 8.02%; in assay [2], 1.21%; in assay [3] it was 0.88%; in assay [4], 61.5%; in [5], 45.6%; in assay [6], 4.05%. Further, the inhibition in assay [7] is 44.3%; in assay [8], -6.57%; in [9], 3.69%; in assay [10], 10.9%.
As for `NC(=O)c1sc(-n2cnc3ccc(C(F)(F)F)cc32)cc1OCc1ccccc1Br`, the inhibition was 28.9% in assay [1]; 81.4% in [2]; 94.3% in assay [3]; 8.68% in [4]; 5.89% in assay [5]; -1.7% in assay [6]. Moreover, the inhibition in assay [7] amounted to 3.99%; in assay [8], 0.91%; in assay [9], 3.49%; in assay [10], 2.36%.
On to `COc1ccc(-c2nn3ncccc3c2-c2ccnc(Nc3ccc4c(c3)OCCO4)n2)cc1`, for which the inhibition in assay [1] was determined as 8.39%; in [2], 2.68%; in assay [3], 2.45%; in assay [4], 4.08%; in assay [5] it was 0.07%; in [6] it was 8.62%. Further, the inhibition was found to be 56.4% in assay [7], 19.6% in [8], 66.8% in assay [9] and 5.65% in assay [10].
For `COc1cc(Nc2nccc(Nc3ccc4c(C)n[nH]c4c3)n2)cc(OC)c1OC`, the inhibition was 5.56% in [1]; 2.28% in [2]; 4.34% in assay [3]; 2.57% in [4]; 87.2% in [5]; 78.8% in [6]. Besides, the inhibition in assay [7] turned out to be 106%; in assay [8] it was 79.3%; in assay [9], 94.1%; in assay [10], 44.9%.
